ELG1 DNA repair = ELG1-dependent DNA repair inhibition. HEK293T ELG1-luciferase reporter, luminescence, 16 h; DNA damage induced by 5-fluorouridine. Potency, µM (highest dose often 46.1 µM), for the others: at the top dose activity change, negative = inhibition, hits mostly inhibitors. 330,000 compounds, 2.3% hits; further: on the % scale 0 is the no-effect control and ±100 the full control effect; nearly all actives have a fitted effect of over 55% in size
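Step one: seed 2,000 cells per well. Step two: pin-transfer compound or DMSO alongside 5-fluorouridine. Step three: incubate 16 hr, 37 °C, 5% CO2. Step four: add ONE-Glo, wait 30 min, read luminescence.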
Rab9 promoter act = activators of Rab9 promoter; Huh7 Rab9 promoter-luciferase reporter, luminescence, 24 h; Potency, µM (titrated, usually from 9.22 µM), for inactives: at the top dose activation, negative = inhibition, usual class: activators; 320,000 compounds, 2.8% hits; further: % of control where 0% means no effect; nearly all actives have a fitted effect of over 60% in size
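Stable Rab9-luc Huh7, 1500 cells/well, 2 h settle; cmpd in DMSO, 24 h, 37 °C/5% CO2; luciferase reagent 10 min RT; luminescence.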
ELG1 genotoxic = inducers of genotoxicity in HEK293T ELG1-luciferase cells | 330,000 compounds, 1.3% hits | HEK293T ELG1-luciferase reporter, luminescence, 16 h | Potency, µM (top dose mostly 46 µM), inactives show top-dose activity change, positive = activation, usual class: activators; further: % of control where 0% means no effect; nearly all actives have a fitted effect of over 60% in size
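Luminescence read-out: rising ELG1-luciferase signal, reflecting elevated ELG1 protein under genetic stress, flags genotoxic compounds. Cells were treated for 16 hr at 37 °C before ONE-Glo detection.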
SMN2 splice up = enhancers of SMN2 splice variant expression; HEK293 SMN2-luciferase splicing reporter, luminescence, 30-36 h; Potency, µM (doses to about 46.1 µM), without a hit: at the top dose activity change, positive = activation, usual class: activators; 210,000 compounds, 2.8% hits; AID 1458; further: % of control where 0% means no effect; nearly all actives have a fitted effect of over 55% in size
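qHTS luciferase splicing reporter: luminescence rises when SMN2 exon 7 is included in transfected HEK293 cells. Compound exposure lasted 30-36 h at 37C, with 4.5 mM final sodium butyrate as control, followed by a ONE-Glo read.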
FLuc modulator = inhibits or activates purified firefly luciferase, miR-21 counter-screen. Potency, µM (highest dose often 57.5 µM), for inactives: at the highest dose activity change, negative = inhibition, usual class: inhibitors. purified FLuc, Km substrates, luminescence inhibition. 360,000 compounds, 6.9% hits. P08659;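 further: plate controls were vehicle for no effect and reference inhibitor for full effect; nearly all actives have a fitted effect of over 55% in size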
Target sequence (P08659 whole entry, looked up): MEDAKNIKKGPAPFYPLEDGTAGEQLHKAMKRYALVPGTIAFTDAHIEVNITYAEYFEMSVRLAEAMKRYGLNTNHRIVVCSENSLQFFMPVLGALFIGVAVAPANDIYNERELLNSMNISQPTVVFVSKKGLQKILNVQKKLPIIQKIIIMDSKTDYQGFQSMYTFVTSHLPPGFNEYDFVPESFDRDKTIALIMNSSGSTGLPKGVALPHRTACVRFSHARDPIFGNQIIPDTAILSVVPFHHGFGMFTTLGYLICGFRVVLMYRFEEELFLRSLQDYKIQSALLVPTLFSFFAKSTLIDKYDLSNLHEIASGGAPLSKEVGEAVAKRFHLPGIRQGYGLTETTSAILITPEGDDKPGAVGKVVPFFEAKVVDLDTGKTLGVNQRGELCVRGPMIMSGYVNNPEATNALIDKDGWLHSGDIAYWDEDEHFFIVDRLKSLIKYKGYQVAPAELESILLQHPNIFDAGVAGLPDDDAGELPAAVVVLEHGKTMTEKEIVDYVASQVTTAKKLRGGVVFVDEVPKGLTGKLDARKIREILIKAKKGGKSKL
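Purified P. pyralis luciferase, 10 nM final, with Km-level 10 uM D-luciferin and 10 uM ATP in 50 mM Tris acetate pH 7.5, 10 mM Mg acetate, 0.01% Tween-20, 0.05% BSA; 6-point qHTS titration about 60 µM downward; luminescence read.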
NPC1 promoter act = activates the NPC1 promoter; Huh7 NPC1 promoter luciferase reporter, 24 h; Potency, µM (titrated, usually from 9.22 µM), for inactives: at the top dose activation, hits mostly activators; 320,000 compounds, 2.4% hits; AID 485313; further: % of control where 0% means no effect; nearly all actives have a fitted effect of over 60% in size
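In 1536-well qHTS, Huh7 cells harboring an NPC1 promoter–luciferase construct received compound for 24 h; activation was quantified by luminescence following luciferase reagent addition.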
Active calls of the source: *; ? = inconclusive; . = no result given; [ ] = remark or other dose. The list is not random: actives were taken first. Their share in the collection is about 9.2%. The call rests on the fitted dose curve; in most records, active means well fitted curve in the direction sought with a large enough effect; inconclusive means small, poorly fitted or top-dose-only effect, or another doubt; inactive means no such curve, though single readings can be large; an effect the other way counts as inactive or inconclusive. Potency means the concentration at half of the fitted maximal effect.

SMILES	ELG1 DNA repair	Rab9 promoter act	ELG1 genotoxic	SMN2 splice up	FLuc modulator	NPC1 promoter act
O=C(OCc1ccccc1)/C(=C/c1cccc2ccccc12)NC(=O)c1ccccc1	-6.5%	0.2%	3.2%	19.8%	-0.3%	-2.1%
O=C(Nc1ccccc1N1CCCCC1)c1ccc(F)c(S(=O)(=O)N2CCOCC2)c1	13µM*	-6.3%	-6.4%	.	2.8%	-4.6%
COC(=O)c1cccc(S(=O)(=O)N(Cc2ccco2)Cc2cc3cc(OC)ccc3[nH]c2=O)c1	14.6µM*	-4.3%	-9.5%	-9.7%	5.2%	-4.7%
CC(=O)c1ccc(NC(=O)CSc2nc(Nc3ccccc3)nc(N3CCOCC3)n2)cc1	5.8µM*	-4.3%	2.0%	.	-3.8%	-4.5%
COc1cc(Br)cc(/C=C/c2ccc3cccc(O)c3n2)c1OC	-14.8%	1.8%[1.84 µM]	-3.6%	.	?	-1.4%
O=C(N/N=C/c1cccc(F)c1)c1cc(-c2ccco2)nc2ccccc12	?	5.8%	7.8%	?	0.536µM*	0.6%
Cc1ccc(CSCC(=O)N/N=C/c2cccc(OC3CSC3)c2)cc1	?	-2.8%	1.0%	7.3%[1.84 µM]	0.6%	1.4%
O=C(CS(=O)(=O)c1ccccc1)Nc1nc(-c2ccc(F)cc2)cs1	?	-1.9%	-2.1%	-26.7%	?	-6.3%
COc1ccccc1Nc1nc(C)c(C(=O)Nc2ccccc2)s1	1.5%	12.4%	1.0%	4.6%	15.1µM*	-5.1%
COCCCNC(=S)N1CCN(c2nc(C)nc3sc4c(c23)CCCC4)CC1	20.6µM*	1.0%	-7.3%	.	0.3%	1.9%
COc1ccc(C2/C=C\CN(S(=O)(=O)c3ccc(C)cc3)CC(=O)N2Cc2cccc(F)c2)cc1 (stereo not given)	20.6µM*	.	-1.8%	.	.	.
CC(=O)Nc1ccc(NC(=O)CSc2nc3c([nH]c4ccccc43)c(=O)n2-c2ccccc2F)cc1	16.4µM*	1.8%	0.2%	.	?	-2.7%
Cc1cccc(N2CCN(CC(=O)Nc3ccc(S(=O)(=O)N4CCOCC4)cc3)CC2)c1C	14.6µM*	-19.1%	-17.0%	.	-1.5%	-14.5%
CCC(=O)Nc1nnc(S(=O)(=O)N(C)c2cc(C)cc(C)c2)s1	9.8%	-2.0%	2.3%	.	-0.3%	-3.6%
Cc1ccc(S(=O)(=O)CCC(=O)Nc2ccc3nc(C)sc3c2)cc1	-0.8%	-4.0%	-1.0%	-23.5%	4.8%	-3.7%
Cc1c(C(=O)Nc2ccccn2)oc2ccccc12	?	?	?	25.1µM*	4.26µM*	?
Cc1ccccc1NC(=O)CCC(=O)N/N=C/c1cc([N+](=O)[O-])ccc1O	?	-0.9%	4.1%	-5.9%	0.4%	-0.7%
Cc1ccc(NC(=O)Cn2cnc3onc(-c4ccc(F)cc4)c3c2=O)c(Cl)c1	.	.	.	.	1.0%	.
Cc1ccc(S(=O)(=O)N2CCN(C(=O)COC(=O)c3cccc(Cl)c3)CC2)c(C)c1	-1.3%	-2.8%	-2.0%	.	-1.1%	0.2%
COCCOC(=O)c1c(C)n(C)c2ccc(OC(=O)c3ccccc3F)cc12	24.6%	-0.1%	2.4%	.	-8.6%	-4.9%
Cc1cc(NO)nc(-c2ccc(Br)cc2)n1	?	4.47µM*	?	15.8µM*	23.9µM*	?
CCn1c(SCC(=O)NCCc2ccccc2)nc2c([nH]c3ccccc32)c1=O	?	5.4%	?	.	5.6%	9.4%
COc1ccc(OC)c(NC(=O)c2cc3ccccc3cc2OC)c1	2.9%	6.7%	2.2%	.	23.9µM*	1.9%
Cc1ccccc1-c1nc(Cc2ccc(Cl)cc2)no1	?	2.2%	23.1µM*	24.2%	?	13.6%
O=C(Nc1cccc(NC(=O)c2ccccc2Cl)c1)c1cccc(Br)c1	.	.	.	-10.7%	1.1%	.
SMILES	ELG1 DNA repair	Rab9 promoter act	ELG1 genotoxic	SMN2 splice up	FLuc modulator	NPC1 promoter act
Cc1ccc(C(=O)CC(=O)c2ccc(C)cc2O)cc1	?	?	4.6%	.	16.9µM*	?
COc1cc2oc(=O)ccc2cc1[C@H](O)[C@@H](O)C(C)(C)O	23.0%	0.4%	2.4%	.	-1.3%	-3.0%
COc1ccc(-c2nc(Cn3c(SCc4ccc(C)cc4)nc4ccncc43)c(C)o2)cc1OC	13µM*	?	-0.4%	16.3%	1.69µM*	14.4%
CCN(CC)C(=O)CCCOc1ccc(Cl)cc1Cl	?	?	8.1%	-0.7%	?	3.16µM*
Cc1ccc(-n2cnc3cc(C(=O)NCCC4=CCCCC4)ccc32)c(C)c1	.	.	.	.	-13.4%	.
ClC(=C\c1ccccc1)/C=N/N1CCN(c2ccccn2)CC1	?	?	9.2µM*	14.1µM*	?	3.16µM*
O=C(OCC(=O)N1CCCC1=O)c1ccc(Cl)cc1[N+](=O)[O-]	3.1%	2.4%	-0.4%	.	-18.2%	0.5%
COc1ccc(-c2nc(-c3ccncc3)no2)c(OC)c1	?	0.708µM*	2.91µM*	.	0.953µM*	?
O=C(Nc1ccon1)c1cc(-c2ccccc2)nc2ccccc12	-23.7%	-0.1%	-4.9%	-8.0%	-12.1%	-0.2%
CC(=O)Nc1cccc(NC(=O)Nc2cccc3ccccc23)c1	-8.8%	0.7%	-2.3%	.	-8.7%	-2.9%
CCCC(=O)Nc1ccc2nc(SCC(=O)Nc3ccc(N4CCOCC4)c(Cl)c3)sc2c1	?	28.8%	-12.3%	-10.4%	3.79µM*	3.98µM*
Nc1nc(Br)c2c(F)cccc2c1-c1ccccc1	13.8%	-2.2%	0.0%	-1.1%	-12.0%	-2.9%
CCOC(=O)c1c(NC(=O)c2c(-c3ccccc3)noc2C)sc(C)c1-c1ccccc1	13.2%	21.3%	-8.7%	0.708µM*	-1.5%	-10.6%
OCC1OC(n2cnc3c(Cl)ncnc32)C(O)C1O (stereo not given)	.	.	.	-4.0%	.	.
CC(C)n1cnc2cc(NC(=O)c3ccco3)ccc21	?	1.78µM*	?	.	10.7µM*	1.12µM*
COc1ccc(/C=C/C(=O)Nc2ccc3nc(N4CCC(C)CC4)cc(C)c3c2)cc1OC	.	.	.	-1.7%	-7.0%	.
